Results on 88 compounds are retold here after article PMC4336329 (PLoS ONE, 2015).

The structures appear in SMILES notation. The campaign covered roughly 310,000 compounds. About 14,000 (4.5%) showed an effect of 50% or more. Effects have a minus sign here. Only a selection was taken, and strong results are over-represented in it overall.
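Also: peak tail current of the secondary pulse compared with the same well before compound.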

Chain of human ether-à-go-go-related gene (hERG) potassium channel (Q12809 whole entry, looked up): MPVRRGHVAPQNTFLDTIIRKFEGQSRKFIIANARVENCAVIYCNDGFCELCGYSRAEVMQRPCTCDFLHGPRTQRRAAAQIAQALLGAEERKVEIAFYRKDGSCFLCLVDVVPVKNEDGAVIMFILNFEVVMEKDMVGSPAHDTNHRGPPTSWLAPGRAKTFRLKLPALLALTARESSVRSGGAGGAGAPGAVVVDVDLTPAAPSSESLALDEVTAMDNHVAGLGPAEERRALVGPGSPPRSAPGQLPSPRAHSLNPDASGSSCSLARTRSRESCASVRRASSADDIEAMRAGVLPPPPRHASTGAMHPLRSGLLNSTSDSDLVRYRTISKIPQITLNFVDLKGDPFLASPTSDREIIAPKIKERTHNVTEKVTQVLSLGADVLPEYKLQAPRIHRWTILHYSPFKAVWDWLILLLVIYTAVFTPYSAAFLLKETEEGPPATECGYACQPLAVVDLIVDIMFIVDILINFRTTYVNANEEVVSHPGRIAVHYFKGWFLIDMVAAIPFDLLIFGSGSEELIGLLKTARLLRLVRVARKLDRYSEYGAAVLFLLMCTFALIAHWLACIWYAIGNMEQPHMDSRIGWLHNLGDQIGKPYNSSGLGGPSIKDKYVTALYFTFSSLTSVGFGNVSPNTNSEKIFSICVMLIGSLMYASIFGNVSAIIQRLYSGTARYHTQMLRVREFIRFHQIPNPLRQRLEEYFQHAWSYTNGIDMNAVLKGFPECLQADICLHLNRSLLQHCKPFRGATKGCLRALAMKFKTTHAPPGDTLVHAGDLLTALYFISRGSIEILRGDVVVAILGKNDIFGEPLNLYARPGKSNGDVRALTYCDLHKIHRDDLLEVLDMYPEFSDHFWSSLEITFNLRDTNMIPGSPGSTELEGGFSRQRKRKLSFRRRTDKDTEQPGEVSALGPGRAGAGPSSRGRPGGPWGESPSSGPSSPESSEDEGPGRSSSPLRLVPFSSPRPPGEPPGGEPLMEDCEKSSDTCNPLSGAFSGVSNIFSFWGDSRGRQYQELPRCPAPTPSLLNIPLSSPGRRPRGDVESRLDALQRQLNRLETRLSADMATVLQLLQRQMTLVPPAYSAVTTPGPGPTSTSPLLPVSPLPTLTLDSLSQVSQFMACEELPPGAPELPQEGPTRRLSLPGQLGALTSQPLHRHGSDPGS

The test has as its target human ether-à-go-go-related gene (hERG) potassium channel (human, UniProt Q12809). Kind of test: primary screen, population patch clamp on CHO cells stably expressing hERG; higher = less effect of the substance.
`Cc1nc([N+](=O)[O-])cn1Cc1cccc2ccccc12`: the “hERG current change (%, negative = inhibition) at 10uM” value stood at 10.2%.
Under `CCOC(=O)C1(Cc2ccccc2)CCN(Cc2cnc(N3CCOCC3)s2)CC1` stands -42.4%; under `O=C(C[n+]1cc(Br)cc2ccccc21)c1ccc(Br)cc1.[Br-]`, -83.3%; under `N/C(Cc1ccc([N+](=O)[O-])cc1)=N\OC(=O)c1ccc([N+](=O)[O-])cc1`, -57.6%.
Under `CCCC(c1nnnn1CCOC)N1CCN(C(=O)c2ccco2)CC1.Cl` (stereo not shown) stands -4.1%; under `CCOC(=O)C1(CCOC)CCN(Cc2ccc(COC)o2)CC1`, 32.9%; under `Cc1ccc(-c2nc(C(=O)NCCCN3CCOCC3)cc3c2[nH]c2ccccc23)cc1`, -15%.
With `COc1ccc(NC(=O)NCCN2CCc3ccccc3C2)cc1` the figure was -34.6%.
As for `CC1(C)COC(/C=C/c2ccc([N+](=O)[O-])cc2)=N1`, the “hERG current change (%, negative = inhibition) at 10uM” value is -26.1%.
Take `C/C(=N/NC(N)=S)c1cc2ccc(O)cc2oc1=O`: the “hERG current change (%, negative = inhibition) at 10uM” value is on record as 21.7%.
Under `O=C(CCc1ccc(Oc2cc([N+](=O)[O-])cc([N+](=O)[O-])c2)cc1)N1CCCCCC1` stands -30.2%.
As for `CC1CCN(c2nc(-c3ccncc3)nc3ccccc23)CC1`, the “hERG current change (%, negative = inhibition) at 10uM” value is -27%.
Under `C/C(Cn1cnc([N+](=O)[O-])n1)=N\NC(=O)c1cccc(F)c1` stands 6.43%; under `COc1ccc2nc(NC(=O)C3CCN(S(=O)(=O)c4cccs4)CC3)sc2c1`, -13.6%; under `Br.O=C1SC(SC(=Nc2ccccc2)Nc2ccccc2)C(=O)N1c1ccccc1` (stereo not shown), 11.1%.
Under `O=C(NC1CC1)C1CCN(C2CCN(C(=O)/C=C/c3cccc(F)c3F)CC2)CC1` stands -22.1%.
With `Cc1nc(N2CCN(c3ccccn3)CC2)c2c(C)c(C(=O)Nc3c(F)cc(F)cc3Br)sc2n1` the figure was -14.4%; with `CC(NC(=O)c1ccccc1F)c1nnc(SCC(=O)NC2=NCCS2)n1C` (stereo not shown), 22.3%.
On to `Cc1ccc(CN(C(=O)c2cc(=O)c3cc(C)cc(C)c3o2)C2CCS(=O)(=O)C2)cc1` (stereo not shown), for which the “hERG current change (%, negative = inhibition) at 10uM” value is -32.1%.
Under `COc1ccc(-c2nn(-c3ccccc3)cc2CN2CCCO2)c(F)c1` stands 3.95%; under `CCCOc1cc(N)ccc1C(=O)OCCN(CC)CC.Cl`, -18.9%.
Regarding `COc1ccc(CCNC(=O)C2CCN(S(=O)(=O)c3ccc(-n4cnnn4)cc3)CC2)cc1OC`, the “hERG current change (%, negative = inhibition) at 10uM” value turned out to be -13%.
With `CCOc1ccc(NC2=C(Cl)C(=O)N(Cc3ccccc3)C2=O)cc1` the figure was -0.258%; with `CCc1noc(C)c1C(=O)NC1CC(C)(C)Cc2c1cnn2-c1ccccc1` (stereo not shown), 5.9%; with `Cc1ccc(CNc2ccc3c(c2)nc(C)n3C)cc1`, -21.9%.
As to `COCCCn1c(=NC(C)=O)c(C#N)cc2c(=O)n3cccc(C)c3nc21`, the “hERG current change (%, negative = inhibition) at 10uM” value stood at -49.7%.
For `Cc1cc(C(F)F)n2nc(C(=O)Nc3ccc(F)cc3F)nc2n1`, the “hERG current change (%, negative = inhibition) at 10uM” value worked out at -2.95%.
Consider `Cc1ccc(SCc2ccc(C(=O)NCc3cccnc3)cc2)cc1`, for which the “hERG current change (%, negative = inhibition) at 10uM” value is recorded as 3.85%.
In the case of `CCN(Cc1nc2cc(Cl)ccc2c(=O)[nH]1)C(=O)c1cccc(OCc2c(C)noc2C)c1`, the “hERG current change (%, negative = inhibition) at 10uM” value is -57.4%.
Under `Cc1ccc(Cn2cc(S(=O)(=O)c3ccc(C(C)C)cc3)c(=O)c3cc4c(cc32)OCO4)cc1` stands -8.58%; under `CC(C)C[C@H]1CN=C(Nc2ccccc2)N1CCC(C)c1ccccc1` (stereo partly shown), -67%.
Consider `Cc1ccc2oc(=O)cc(CN3CCN(C/C=C/c4ccccc4)CC3)c2c1`, for which the “hERG current change (%, negative = inhibition) at 10uM” value is on record as -76.9%.
With `O=C(O)c1ccccc1Sc1ncnc2sccc12` the figure was 9.7%; with `O=C(c1ccco1)N1CCN(CC(=O)N2CCCc3c2c(=O)oc2ccc(O)cc32)CC1`, -5.14%.
With `CCOC(=O)c1c(NC(=O)COC(=O)Cc2n[nH]c(=O)c3ccccc23)sc(C(=O)N(C)C)c1C` the figure was -2.24%.
With `CCN(CC)c1ccc(NC(=O)CN2CCN(CC(=O)Nc3ccccc3OC)CC2)cc1` the figure was -26.9%; with `CC(C)=CCCC(C)CN1CCC(n2nccc2NC(=O)c2cccnc2)CC1` (stereo not shown), -52.1%.
Consider `O=c1c2ccccc2oc2cc(C#Cc3ccccn3)ccc12`, for which the “hERG current change (%, negative = inhibition) at 10uM” value is given as 7.36%.
Take `O=C(CCc1ccccc1)N1CCCC1`: the “hERG current change (%, negative = inhibition) at 10uM” value is 8.96%.
Under `COc1ccc(C(=O)Nc2c3c(nn2-c2cccc(Cl)c2)CS(=O)C3)cc1` (stereo not shown) stands -25.6%; under `Cc1ccc2c(c1)N(CCC(=O)NCCCN1CCCC1)C(=O)CO2`, 12.7%; under `OC1(c2cccs2)CN(c2ccc(Cl)cc2)C2=[N+]1CCCC2.[Br-]` (stereo not shown), -59.5%.
With `O=C(c1ccc([N+](=O)[O-])cc1)N1CCN(Cc2ccccc2)CC1` the figure was -66.4%.
For `CCOC(=O)c1sc(=S)n(-c2ccc(OC)cc2)c1N`, the “hERG current change (%, negative = inhibition) at 10uM” value was 15.2%.
Take `COc1ccc(CCC(C)N2CCOCC2)cc1` (stereo not shown): the “hERG current change (%, negative = inhibition) at 10uM” value amounted to 2.71%.
With `O=C(C1CCC(=O)N(C2CC2)C1)N1CCC(Oc2ccccc2F)CC1` (stereo not shown) the figure was 2.26%; with `CCN(CC)CCNc1nc(-c2ccco2)c2c(c1C#N)CC(C)(C)OC2`, -62.6%.
With `CCCN(c1ccccc1F)S(=O)(=O)c1cc(-c2cc(C)no2)ccc1OC` the figure was 6.91%; with `O=C(CCC(=O)N1CCN(c2ccccc2F)CC1)c1ccc(F)cc1`, -35.4%; with `COc1ccc(C2=NS(=O)(=O)N(C)C(C(=O)N(C)Cc3ccccc3)=C2)cc1`, -69.9%.
Regarding `COc1ccc(-c2[nH]ncc2CN(Cc2nccn2C)C(C)C)c(F)c1`, the “hERG current change (%, negative = inhibition) at 10uM” value came out at -39.7%.
In the case of `Cc1sc2ncnc(NCC(c3ccco3)N(C)C)c2c1C.O=C(O)C(=O)O` (stereo not shown), the “hERG current change (%, negative = inhibition) at 10uM” value is given as -33.7%.
Under `CCOC(=O)C1CCCN(C(=O)CSc2nccn2C)C1` (stereo not shown) stands -0.344%; under `CCC(C(=O)NC1CC1)n1nc(C)c2c(C)n(-c3ccccc3)nc2c1=O` (stereo not shown), 8.02%.
Take `O=C(C1CCCN(c2ncnc3c2nc2n3CCCCC2)C1)N1CCN(c2ccc(Cl)cc2)CC1` (stereo not shown): the “hERG current change (%, negative = inhibition) at 10uM” value is on record as -54.8%.
On to `CCCCOC1CC(c2ccc(OCc3ccc(OC)cc3)c(OC)c2)N(C)O1` (stereo not shown), for which the “hERG current change (%, negative = inhibition) at 10uM” value is on record as 3.47%.
On to `Cc1ccc(NC(=O)CSc2nnc(CSc3nc(C)cc(C)n3)n2Cc2ccco2)c(C)c1`, for which the “hERG current change (%, negative = inhibition) at 10uM” value is reported as -39.5%.
Regarding `Cc1cc(C)cc(NC(=O)CN2CCC(C(=O)c3ccccc3)CC2)c1`, the “hERG current change (%, negative = inhibition) at 10uM” value is -48.6%.
Under `O=C(NCCc1c[nH]c2ccccc12)/C(=C\c1ccco1)NC(=O)c1ccco1` stands -21.3%.
With `COC(=O)Cn1c(C)c(C(C)=O)c(C(C)=O)c1C` the figure was 14.1%.
With `O=C(NC1CCN(Cc2ccccc2)CC1)C1CCN(c2nnc(-n3cccc3)s2)CC1` the figure was -59%; with `CC1CCCN(C(=O)CSc2nnc3ccccn23)C1` (stereo not shown), 4.63%; with `COc1ccc(C)cc1S(=O)(=O)NC1CCCCC1C` (stereo not shown), 5.07%.
For `Cc1cc(C(=O)CSc2nnc(NCc3ccccc3)s2)c(C)n1C`, the “hERG current change (%, negative = inhibition) at 10uM” value turned out to be -9.15%.
On to `COc1ccc(NC(=O)c2cncn2-c2ccccc2)cc1`, for which the “hERG current change (%, negative = inhibition) at 10uM” value came to 13.7%.
For `CC(C)(C)OC(=O)N[C@@H](CC(=O)OCc1ccccc1)C(=O)O`, the “hERG current change (%, negative = inhibition) at 10uM” value is given as 10.9%.
Turning to `FC(F)(F)c1ccccc1CNCc1ccncc1`, the “hERG current change (%, negative = inhibition) at 10uM” value is 4.43%.
Under `CCOc1ncnc2c1sc1nc(C)cc(C)c12` stands 16%; under `COc1ccc(OC)c(/C=C(\C)C(=O)c2c(C)cc(C)[nH]c2=O)c1`, 7.34%; under `CC(C)n1c(SCC(=O)Nc2ccc(F)cc2)nnc1C1CC1`, -50.1%.
With `CN(CCc1cnn(C)c1)Cc1cn[nH]c1-c1ccc(-c2ccccc2)cc1` the figure was -66.6%; with `COc1c2c(cc3c1C(CC(O)Cc1ccccc1)N(C)CC3)OCO2` (stereo not shown), -61.3%.
With `Cc1ccc(S(=O)(=O)N(C)Cc2nc(-c3ccc(Br)cc3)no2)cc1`, the “hERG current change (%, negative = inhibition) at 10uM” value is listed as 4.12%.
With `O=C(CCN1CCN(CCO)CC1)Nc1cccc(Br)c1` the figure was -19%; with `CN(Cc1nc(-c2ccncc2)no1)S(=O)(=O)c1ccc(Cl)cc1`, -55.5%.
With `Cc1ccc(/C=N/NC(=O)c2cc(-c3cccnc3)nc3ccccc23)cc1` the figure was -5.06%.
Under `O=C(Nc1c2c(nn1-c1ccccc1)CS(=O)(=O)C2)c1ccccc1C(F)(F)F` stands 14.3%; under `CSCCC1NC(=O)N(CC(=O)Nc2c(Cl)cc(Cl)cc2Cl)C1=O` (stereo not shown), -2.68%; under `Cc1ccc(N2C(=O)CSC2c2cccnc2)cc1F` (stereo not shown), 5.77%.
`Cc1cccc(OCCc2nnc(N)s2)c1C`: the “hERG current change (%, negative = inhibition) at 10uM” value is 15.2%.
With `CN1CCN(CCCNC(=O)CCc2nnc3n(Cc4ccccc4Cl)c(=O)c4ccccc4n23)CC1` the figure was 5.29%; with `O=C1CC(N2CCN(c3ccccc3)CC2)C(=O)N1c1cccc(Br)c1` (stereo not shown), -1.92%; with `O=C(Cc1ccc(Br)cc1)N1CCOCC1`, 13.6%.
With `CCOCCCn1c(=NC(C)=O)c(C(=O)OCC)cc2c(=O)n3ccccc3nc21` the figure was -22.9%; with `COc1ccccc1NC(=O)CN1CCN(CC(=O)Nc2ccc(C)c(F)c2)CC1`, -70%; with `O=C(Nc1ccc(F)cc1F)N1CCN(c2ncccn2)CC1`, -8.77%.
Under `CCOc1ccc(N)c(SSc2cc(OCC)ccc2N)c1` stands 19.3%; under `Cc1cc(N2CCN(c3ccc(F)cc3)CC2)nc2cc(O)ccc12`, -75.9%.
